43 molecules from PubChem BioAssay AID1460 (National Center for Advancing Translational Sciences (NCATS), 2008) can be followed below.

About 5,800 (2.1%) of roughly 270,000 compounds were called active. Inconclusive results (about 16%) are left out. The sample as a whole holds a higher share of actives than the screen did. A number with no mark means an inactive call. Calls come from the whole dose curve; as a rule, active = well fitted inhibition curve with a large enough effect; inconclusive = small, poorly fitted or top-dose-only effect; inactive = flat fitted curve, though single readings scatter.
% is set by controls: 0 for no effect and ±100 for the full control effect; potency is the fitted concentration of half-maximal effect.

Microtubule-associated protein tau (Homo sapiens), sequence (P10636 561-689 P618L limits assumed): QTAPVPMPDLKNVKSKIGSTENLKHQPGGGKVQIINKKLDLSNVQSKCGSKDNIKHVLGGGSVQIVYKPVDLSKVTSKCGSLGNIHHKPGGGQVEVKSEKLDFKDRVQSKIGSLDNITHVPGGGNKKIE

This experiment addresses Microtubule-associated protein tau (Homo sapiens) (UniProt P10636). The experiment is described as follows: qHTS for Inhibitors of Tau Fibril Formation, Thioflavin T Binding. Note: nearly all actives have a fitted effect of over 55% in size. The following applies: recombinant tau K18 P301L (four-repeat tau fragment), heparin-induced fibrillization, ThT fluorescence; series mostly up to 57.4 µM; activity, negative = inhibition: at the top concentration. The text has this: NIH Molecular Libraries Probe Production Network [MLPCN]
NIH Chemical Genomics Center [NCGC]
Assay Provider: Carlo Ballatore, University of Pennsylvania
The microtubule-associated protein tau is an abundant protein in the axons of neurons that stabilizes microtubules. With its ability to modulate microtubule dynamics, tau contributes directly or indirectly, to key structural and regulatory cellular functions. Particularly important is the influence tau exerts on axonal transport, which allows signaling molecules, trophic factors and other essential cellular constituents to travel along the axons. Under pathological conditions, tau becomes sequestered into insoluble aggregates called neurofibrillary tangles. This phenomenon is believed to have pathological consequences by promoting axonal transport deficits that ultimately lead to synaptic dysfunction and neuronal loss. To identify inhibitors of tau aggregation, a heparin-induced tau fibril formation assay was used that employed a recombinantly expressed fragment of tau, K18 (Q242-E372), bearing a P301L mutation (Gustke et al. 1994; Hong et al. 1998). This assay monitors tau fibrillization by Thioflavin T (ThT) fluorescence.
Gustke, N., B. Trinczek, et al. (1994). "Domains of tau protein and interactions with microtubules." Biochemistry 33(32): 9511-22.
Hong, M., V. Zhukareva, et al. (1998).
Li, W. and V. M. Lee (2006).
von Bergen, M., S. Barghorn, et al. (2001). "Mutations of tau protein in frontotemporal dementia promote aggregation of paired helical filaments by enhancing local beta-structure." J Biol Chem 276(51): 48165-74.
NCGC Assay Protocol Summary:
For screening, 2 uL/well human K18 P301L (15 uM unlabeled and 0.24 uM Alexa 594-labeled tau, final concentrations) in reagent buffer (100 mM sodium acetate pH 7) was dispensed into black solid 1536-well plates (Grenier) using a solenoid-based dispenser. Following transfer of 23 nL compound or DMSO vehicle by a pin tool, 2 uL/well heparin (20 uM final concentration) in reagent buffer was added and the plate centrifuged 15 s at 1000 RPM. Plates were incubated 6 hr at 37 C and then 1 uL/well ThT (30 uM final concentration) was added. After a 1 hr ambient incubation, the plates were read by an Envision (Perkin Elmer) to monitor ThT fluorescence (450/8 nm excitation and 510/23 nm emission).
Keywords: NIH Roadmap, MLPCN, MLI, MLSMR, NCGC, qHTS, tau, tauopathies, Alzheimer's disease, fibril, neurodegeneration, aggregation
For the molecule `Cc1nc2ccccn2c1P(=S)(N1CCCCC1)N1CCCCC1`, the “activity, negative = inhibition” value is -0.659%. On to `CCCCC/C=C\C/C=C\C/C=C\C=C\[C@H](CCCC(=O)O)OO`, for which the Potency entry was “inactive”. Take `Cc1ccc2c(c1)=C/C(=C\c1c(O)[nH]c(=O)[nH]c1=O)C(=O)N=2`: the “activity, negative = inhibition” value is 8.7%. In the case of `O=C(COc1ccc2ccccc2c1)N1CCN(Cc2ccncc2)CC1`, the “activity, negative = inhibition” value is -0.256%. On to `c1ccc(C2NCc3ccccc3-n3cccc32)cc1` (stereo not drawn), for which the “activity, negative = inhibition” value was 0.594%. Take `COc1cccc(-c2nc3ccc(N4CCN(C)CC4)cc3[nH]2)c1`: the “activity, negative = inhibition” value was -13.3%. Turning to `CCOC(=O)C(O)(c1ccc(NC(=O)c2ccco2)c(OC)c1)C(F)(F)F` (stereo not drawn), the “activity, negative = inhibition” value was -3.16%. Consider `O=C1NC(=O)C(CCc2ccccn2)(Cc2cccc(Cl)c2Cl)C(=O)N1c1ccc(Br)cc1` (stereo not drawn), for which the “activity, negative = inhibition” value is -11.1%. On the same count and under the same terms, with `CC[C@@H]1CN2CC[C@@H]1C[C@H]2[C@H](O)c1ccnc2ccc(OC)cc12` the figure was -4.88%; with `CCCCCCCCc1[se]c2ccccc2c1Br`, -14.5% [at 81.4 µM]. Take `Cc1ccc(Cn2nnnc2CN2CCC(n3nnc4ccccc43)CC2)cc1`: the “activity, negative = inhibition” value was -4.23%. For `O=C(OCCN1CCOCC1)C1(c2ccccc2)CCCC1`, the “activity, negative = inhibition” value was -3.29%.

Regarding `CC(=O)Oc1ccccc1C(=O)Nc1ncc([N+](=O)[O-])s1`, the Potency was 11.2 µM (active). Regarding `COc1cc(OC)cc(C2(C#N)CCN(C)CC2)c1`, the “activity, negative = inhibition” value is -7.25%. Turning to `CCC(=NCCc1ccccc1)c1c(O)n(C2CCCCC2)c(=O)[nH]c1=O`, the “activity, negative = inhibition” value was -25.8%. Turning to `CCCCCCCCCCCCn1ccc(=N)cc1`, the “activity, negative = inhibition” value is 1.75%. For the molecule `N#Cc1c(Cl)c(Cl)c(Cl)c(C#N)c1Cl`, the Potency is 2.24 µM (active). `CCC1(C)CC(CCNCc2ccc(N(C)C)cc2)(c2ccc(F)cc2)CCO1` (stereo not drawn): the “activity, negative = inhibition” value was -10.7%. In the case of `Cc1nn(Cc2ccccc2Cl)c(Cl)c1C(=O)OC(C(=O)NC(N)=O)C(C)C` (stereo not drawn), the “activity, negative = inhibition” value is 2.38%.

Regarding `O=C1NC(=O)N(c2ccccc2)C(=O)/C1=C/c1ccc([N+](=O)[O-])s1`, the Potency was 14.1 µM (active).

As for `CC1=CC(=O)C2=C(C)C[C@H](O)[C@H]3[C@H](C)C(=O)O[C@@H]3C12` (stereo partly drawn), the “activity, negative = inhibition” value was -2.24%.

In the case of `Cc1ncsc1CCCl`, the Potency result is “inactive”. For `CC(C)(C)c1ccc(CN2C(=O)CN=C(c3ccccc3)c3ccccc32)cc1`, the “activity, negative = inhibition” value is -11.3%.

Regarding `CCCCC(=O)N/N=C/c1c(O)n(CC)c(=S)n(CC)c1=O`, the “activity, negative = inhibition” value is -7.11%. Still for that read-out and setting: as for `C1CC[C@H]([C@@]23C[C@H](C[C@H]4CCCN[C@H]42)[C@@H]2CCCCN2C3)NC1`, the figure is -12.3%.

In the case of `CCN1CC2C3CCC(C)(O3)C2C1` (stereo not drawn), the “activity, negative = inhibition” value was 6.26%. Same read-out and setting: as for `Cc1nnc(NC(=O)c2cccn(Cc3cccc(F)c3)c2=O)s1`, the figure is -3.68%.

As to `CC/C(=N\NC(=O)c1ccccc1O)c1c(O)n(Cc2ccccc2)c(=O)[nH]c1=O`, the Potency is 22.4 µM (active).

As to `COc1c(O)ccc2c1-c1c3c(cc4c1C(C2)N(C)CC4)OCO3` (stereo not drawn), the “activity, negative = inhibition” value is -14%.

In the case of `CC1=C(C(=O)Nc2ccccc2)SCCO1`, the “activity, negative = inhibition” value is 8.01%.

As for `C=CCSSCC=C`, the “activity, negative = inhibition” value was 8.52%.

As to `Cc1ccc(NC(=O)N(Cc2ccc3c(c2)OCO3)C2CCN(Cc3ccccc3)CC2)cc1F`, the “activity, negative = inhibition” value was -0.209%. For the molecule `C[C@@]12CCC3C(CC[C@@H]4CC(O)CC[C@@]34C)C1CCC2O` (stereo partly drawn), the “activity, negative = inhibition” value is -4.49%.

As for `COc1cccc(N2C(=O)NC(=O)/C(=C\c3ccc([N+](=O)[O-])s3)C2=O)c1`, the Potency was 14.1 µM (active).

In the case of `Cc1ccc(-n2c(/C=C/c3cccc(C(F)(F)F)c3)nc3ccccc3c2=O)cc1`, the “activity, negative = inhibition” value is 3.62%. For `COC(=O)N(c1ccc(OC)cc1)P1(=S)OCCC(C)O1` (stereo not drawn), the Potency is 28.2 µM (active). For the molecule `CCC(C)n1c(O)c(/C=N/Nc2nc3c(c(=O)n(C)c(=O)n3C)n2C)c(=O)[nH]c1=S` (stereo not drawn), the Potency is 11.2 µM (active). In the case of `N[C@H](C(=O)O)c1cc(=O)[nH]o1`, the “activity, negative = inhibition” value was -10.1%. `CC(C)Oc1cccc(C(=O)C2CCCN(C3CCOCC3)C2)c1` (stereo not drawn): the “activity, negative = inhibition” value is -2.7%. Regarding `O=C(c1cc2nc(-c3ccccc3)cc(-c3ccccc3)n2n1)N1CCC2(CC1)OCCO2`, the “activity, negative = inhibition” value was -14.9%.

On to `CCN(CC)CCOC(=O)c1cc2cc(COC)ccc2o1`, for which the “activity, negative = inhibition” value is -8.09%. Consider `C=CCN1CCC23c4c5ccc(O)c4O[C@H]2C(=O)CC[C@@]3(O)C1C5` (stereo partly drawn), for which the Potency entry was “inactive”. In the case of `Cn1c(O)c(C=Nc2ccc3c(c2)CCC3)c(=O)n(C)c1=O`, the “activity, negative = inhibition” value is 1.7%.
